# Results taken from ChEMBL document CHEMBL3433997, “St. Jude Leishmania screening dataset” (2016).
# What was measured:
# Format in all cases: functional
# [1] = target: Solute carrier family 2, facilitated glucose transporter member 1 (Homo sapiens) (UniProt P11166); assay: ST_JUDE_LEISH: Cytotoxicity at 2uM final concentration against transgenic Leishmania Mexicana promastigotes LmGLUT1 that are glucose transport deficient and complemented with the human glucose transporter GLUT1. Activity is measured by DNA content using SYBR green in vitro
# Solute carrier family 2, facilitated glucose transporter member 1 (Homo sapiens), sequence (P11166 whole entry): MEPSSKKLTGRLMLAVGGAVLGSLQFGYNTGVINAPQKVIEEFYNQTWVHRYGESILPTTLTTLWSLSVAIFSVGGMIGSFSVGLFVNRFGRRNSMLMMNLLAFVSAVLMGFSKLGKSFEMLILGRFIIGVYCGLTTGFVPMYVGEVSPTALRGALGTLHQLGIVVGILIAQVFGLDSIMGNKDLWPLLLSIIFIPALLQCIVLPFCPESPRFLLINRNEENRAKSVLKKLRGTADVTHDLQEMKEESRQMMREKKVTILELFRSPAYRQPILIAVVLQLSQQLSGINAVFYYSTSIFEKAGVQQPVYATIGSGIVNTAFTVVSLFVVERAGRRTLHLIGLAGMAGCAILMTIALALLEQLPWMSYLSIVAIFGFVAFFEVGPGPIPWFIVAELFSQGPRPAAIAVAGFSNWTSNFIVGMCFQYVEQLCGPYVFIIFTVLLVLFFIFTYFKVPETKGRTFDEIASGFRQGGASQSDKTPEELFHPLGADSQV
# [2] = target: Hexose transporter 1 (Plasmodium falciparum) (UniProt O97467); assay: ST_JUDE_LEISH: Cytotoxicity at 2uM final concentration against transgenic Leishmania Mexicana promastigotes LmPfHT that are glucose transport deficient and complemented with the Plasmodium falciparum hexose transporter. Activity is measured by DNA content using SYBR green in vitro
# [3] = target: Glucose transporter (Leishmania mexicana) (UniProt O61059); assay: ST_JUDE_LEISH: Cytotoxicity at 2uM final concentration against transgenic Leishmania Mexicana promastigotes LmGT2 that are glucose transport deficient and complemented with the L. Mexicana glucose transporter 2. Activity is measured by DNA content using SYBR green in vitro
structure (smiles),measurement,setting,value
c1ccc2c(c1)ncn2-c1ccnc(Nc2ccncc2)n1,inhibition,[1],6.4%
same,inhibition,[2],6.42%
same,inhibition,[3],6.75%
Cc1nnsc1C(=O)Nc1cccc(-c2ccc(-c3nc4cc(F)ccc4[nH]3)cc2)c1,inhibition,[1],3.93%
same,inhibition,[2],3.3%
same,inhibition,[3],4.66%
Cc1ccc(NC(=O)c2ccc(CN3CCCN(CCC(C)C)CC3)cc2)cc1F,inhibition,[1],7.11%
same,inhibition,[2],7.04%
same,inhibition,[3],9.05%
COc1c(C2CCN(CCCCNC(=O)c3ccc(-c4ccc(Cl)cc4)c(OCC(N)=O)c3)CC2)ccc2c1CCCC2,inhibition,[1],4.52%
same,inhibition,[2],3.3%
same,inhibition,[3],5.11%
CC(=O)c1c(C)[nH]c(C(=O)Nc2ccc(-c3nc4ccc(C)cc4s3)cc2)c1C,inhibition,[1],-0.62%
same,inhibition,[2],-4.21%
same,inhibition,[3],2.35%
Cc1cc(N[C@@H](Cc2ccccc2)C(=O)NCc2cccs2)nc(NCCOc2ccccc2)n1,inhibition,[1],8.74%
same,inhibition,[2],10.4%
same,inhibition,[3],5.27%
CCc1cccc(C)c1-n1nc(-c2cc(C(C)(C)C)oc2C)cc1N,inhibition,[1],2.34%
same,inhibition,[2],1.75%
same,inhibition,[3],0.33%
N#Cc1cccc(C(=O)Nc2ccc(-c3cccc(CN4CCCC4)c3)cc2)c1,inhibition,[1],55.6%
same,inhibition,[2],6.55%
same,inhibition,[3],7.42%
COc1ccc(CNCc2ccc(F)cc2)cc1-c1ccc(S(=O)(=O)NCCN2CCCC2)cc1,inhibition,[1],7.44%
same,inhibition,[2],6.73%
same,inhibition,[3],5.24%
CCN(CC)CCCCCNc1c2ccc(Cl)cc2nc2ccc(OC)cc12,inhibition,[1],2.17%
same,inhibition,[2],1.26%
same,inhibition,[3],1.52%
CC(C)Cn1cc(C2CCN(CCN3CCC(CNC(=O)c4ccc(-c5ccc(C(F)(F)F)cc5)cc4)CC3)CC2)c2ccccc21,inhibition,[1],2.78%
same,inhibition,[2],3.07%
same,inhibition,[3],2.25%
CCOC(=O)c1cnc2cc(N3CCCC3)c(Cl)cc2c1OCC,inhibition,[1],1.28%
same,inhibition,[2],-0.81%
same,inhibition,[3],0.52%
NS(=O)(=O)c1cccc(Nc2nc(N[C@@H]3CCNC3)nc3cc[nH]c(=O)c23)c1,inhibition,[1],4.84%
same,inhibition,[2],2.08%
same,inhibition,[3],-3%
COc1cc(C(=O)NCCCN2CCN(c3cccc(Cl)c3)CC2)ccc1-c1nc2cc(Cl)c(F)cc2[nH]1,inhibition,[1],1.22%
same,inhibition,[2],0.6%
same,inhibition,[3],0.03%
[O-][S+]1c2ccccc2Sc2ccccc21,inhibition,[1],2.27%
same,inhibition,[2],3.44%
same,inhibition,[3],1.95%
NC(=O)C1CCN(Cc2cccc(-c3cccc(-c4nc5cc(F)ccc5[nH]4)c3)c2)CC1,inhibition,[1],-0.94%
same,inhibition,[2],1.68%
same,inhibition,[3],1.45%
CCn1c(-c2nc(-c3ccc4c(c3)OCO4)cnc2N)nc2cnccc21,inhibition,[1],19.7%
same,inhibition,[2],12.4%
same,inhibition,[3],13.5%
Cc1cccc2nc(-c3ccc(-c4cccc(NC(=O)CCc5c[nH]cn5)c4)cc3)[nH]c12,inhibition,[1],0.1%
same,inhibition,[2],1.46%
same,inhibition,[3],2.35%
CC(=O)N(C)C1CCN(Cc2ccc(-c3cccc(-c4nc5cc(F)ccc5[nH]4)c3)cc2)C1 (centres undefined),inhibition,[1],1.27%
same,inhibition,[2],-0.26%
same,inhibition,[3],1.68%
COc1ccc2nccc([C@H](O)CN3CCC(NCc4nc5cccc(F)c5[nH]4)CC3)c2c1,inhibition,[1],3.63%
same,inhibition,[2],1.1%
same,inhibition,[3],2.36%
O=C(Cn1c(=O)cnc2ccccc21)Nc1cccc(C(=O)Nc2cccc(C(F)(F)F)c2)c1,inhibition,[1],1.09%
same,inhibition,[2],3.37%
same,inhibition,[3],1.93%
COc1ccc(Nc2nccc(N3CCC(NC(=O)C(C)c4ccc(Cl)cc4)CC3)n2)cc1 (centres undefined),inhibition,[1],0.43%
same,inhibition,[2],0.07%
same,inhibition,[3],0.26%
COc1cc(NCC(C)CNCc2cn(Cc3ccccc3)c3ccccc23)nc2ccccc12 (centres undefined),inhibition,[1],3.78%
same,inhibition,[2],6.19%
same,inhibition,[3],6.44%
O=C(/C=C/c1ccc(Cl)c(Cl)c1)NC1CCC(CN2CCC(c3coc4ccccc34)CC2)CC1 (centres undefined),inhibition,[1],-1.76%
same,inhibition,[2],1.76%
same,inhibition,[3],-1.87%
CCCc1cc(N2CCC(c3ccccc3)(N3CCCCC3)CC2)nc(Nc2ccc(OC)cc2)n1,inhibition,[1],15.7%
same,inhibition,[2],16.5%
same,inhibition,[3],6.08%
Cc1ccc(Nc2nc(C)cc(NC3CC3)n2)cc1,inhibition,[1],8.73%
same,inhibition,[2],6.75%
same,inhibition,[3],7%
Cc1cccc2nc(-c3ccc(-c4cccc(CN5CCCC5CN)c4)cc3)[nH]c12 (centres undefined),inhibition,[1],1.08%
same,inhibition,[2],1.46%
same,inhibition,[3],1.07%
O=C(/C=C/c1ccc(Cl)c(Cl)c1)NCCCCCCN1CCN(C(=O)Nc2ccc(Cl)c(C(F)(F)F)c2)CC1,inhibition,[1],4.18%
same,inhibition,[2],4.06%
same,inhibition,[3],-1.95%
CCc1ccc(NC(=O)c2ccc(CN3CCCN(Cc4ccc(C)s4)CC3)cc2)cc1,inhibition,[1],3.79%
same,inhibition,[2],5.06%
same,inhibition,[3],2.95%
COc1ccc2nccc(C(=O)NC3CCC(CCN4CCc5cc(C#N)ccc5C4)CC3)c2c1 (centres undefined),inhibition,[1],7.23%
same,inhibition,[2],5.23%
same,inhibition,[3],6.71%
CN1Cc2ccc(NS(=O)(=O)c3ccc(-c4ccoc4)cc3)cc2C1,inhibition,[1],-2.45%
same,inhibition,[2],-1.72%
same,inhibition,[3],-3.6%
N#Cc1ccc(C=Cc2nccc3c2[nH]c2ccccc23)cc1,inhibition,[1],10.9%
same,inhibition,[2],9.49%
same,inhibition,[3],9.13%
O=C(NC1CC1)c1ccc(N2CCC(COc3cccc(F)c3)CC2)nc1,inhibition,[1],5.26%
same,inhibition,[2],4.16%
same,inhibition,[3],6.94%
CC(C)(C)c1ccc(CN2CCC(NC(=O)c3ccc(-c4cccc(C(F)(F)F)c4)s3)CC2)cc1,inhibition,[1],1.56%
same,inhibition,[2],-0.78%
same,inhibition,[3],-5.64%
CNC(=O)COc1ccc(Nc2nnc(-c3ccc(C)c(S(=O)(=O)NCC4CCCO4)c3)c3ccccc23)cc1 (centres undefined),inhibition,[1],1.3%
same,inhibition,[2],0.12%
same,inhibition,[3],-0.43%
Cc1cc(NCCC(=O)NCCOc2ccccc2)nc(NCCc2ccccc2)n1,inhibition,[1],7.78%
same,inhibition,[2],5.18%
same,inhibition,[3],0.66%
O=C(NCCc1cccc(F)c1)c1cc(Br)cc(N2CCN(c3ccncc3)CC2)c1,inhibition,[1],6.76%
same,inhibition,[2],5.57%
same,inhibition,[3],3.44%
COc1ccc(CCNC(=O)c2ccccc2O)cc1-c1ccc(C(C)(C)C)cc1,inhibition,[1],4.03%
same,inhibition,[2],2.33%
same,inhibition,[3],3.39%
COc1cc(NCC(O)CNc2cc(OC)c3ccccc3n2)nc2ccccc12,inhibition,[1],33.2%
same,inhibition,[2],12.5%
same,inhibition,[3],4.93%
Cc1cc(OCC(=O)Nc2ccc(-c3nc4ccccc4[nH]3)cc2)cc(C)c1Cl,inhibition,[1],0.45%
same,inhibition,[2],2%
same,inhibition,[3],-0.9%
Nc1ccc(-c2nc3c(ccc4ccccc43)[nH]2)cc1,inhibition,[1],2.25%
same,inhibition,[2],1.85%
same,inhibition,[3],0.2%
CN1CCN(Cc2ccc(-c3cc4nccc(Nc5ccc(Oc6ccccc6)cc5)c4cc3Cl)o2)CC1,inhibition,[1],1.96%
same,inhibition,[2],2.5%
same,inhibition,[3],2.69%
O=C(NCCNc1noc(-c2sccc2Br)n1)c1ccc(Cl)cc1,inhibition,[1],-1.4%
same,inhibition,[2],3.34%
same,inhibition,[3],-0.91%
Nc1nc(N)c2c3c(ccc2n1)CCC3,inhibition,[1],0.87%
same,inhibition,[2],1.48%
same,inhibition,[3],1.24%
COc1cc(Nc2ncc3c(C)nc(-c4cc5ccccc5[nH]4)n3n2)cc(OC)c1OC,inhibition,[1],4.94%
same,inhibition,[2],5.87%
same,inhibition,[3],2.06%
Nc1ncnc2cc(-c3cccc(NC(=O)Nc4ccccc4)c3)sc12,inhibition,[1],3.48%
same,inhibition,[2],2.18%
same,inhibition,[3],-1.3%
COc1cccc2c(N/N=C/c3ccccc3[N+](=O)[O-])ccnc12,inhibition,[1],4.82%
same,inhibition,[2],5.71%
same,inhibition,[3],3.87%
Cc1ccc(NC(=O)c2cnc(N3CCN(c4ccncc4)CC3)c(Cl)c2)cc1,inhibition,[1],42.8%
same,inhibition,[2],16.1%
same,inhibition,[3],17.1%
CS(=O)(=O)CCN(CCS(C)(=O)=O)Cc1ccc(-c2ccc3ncnc(Nc4ccc(OCc5cccc(F)c5)c(Cl)c4)c3c2)o1,inhibition,[1],2%
same,inhibition,[2],2.02%
same,inhibition,[3],2.35%
CC(C)C[C@@H](/C=N/N1CCOC1=O)NC(=O)[C@H](CC(C)C)NC(=O)c1ccc(F)cc1,inhibition,[1],7.39%
same,inhibition,[2],11.5%
same,inhibition,[3],6.1%
O=C(NCc1ccc(Cl)c(Cl)c1)c1ccc(-c2nc3ccc(F)cc3[nH]2)cc1,inhibition,[1],12.4%
same,inhibition,[2],11.1%
same,inhibition,[3],11.6%
CC(C)(C)c1ccc2[nH]c(-c3ccc(C(=O)NCCCc4ccccc4)cc3)nc2c1,inhibition,[1],2.42%
same,inhibition,[2],2.97%
same,inhibition,[3],-0.47%
CNCCNCc1ccc(-c2ccc(-c3nc4cccc(C)c4[nH]3)cc2)cc1,inhibition,[1],5.52%
same,inhibition,[2],4.65%
same,inhibition,[3],4.77%
CCCCOc1cc(CNCCCCCCNCc2cc(OCCCC)cc3ccccc23)c2ccccc2c1,inhibition,[1],4.98%
same,inhibition,[2],0.76%
same,inhibition,[3],-2.17%
COc1cc(Cc2cnc(N)nc2N)cc(OCCCCC2NC(=O)NC2=O)c1OC (centres undefined),inhibition,[1],14.8%
same,inhibition,[2],14.5%
same,inhibition,[3],11.6%
CCNc1cc(C(=O)N[C@@H](Cc2ccccc2)[C@H](O)CNC2CCCC2)cc(N2CCCC2=O)c1,inhibition,[1],3.87%
same,inhibition,[2],3.77%
same,inhibition,[3],3.46%
CC(C)(C)C1CCc2onc(C(=O)Nc3cc(Cl)ccc3O)c2C1 (centres undefined),inhibition,[1],7.15%
same,inhibition,[2],5.86%
same,inhibition,[3],4.8%
COc1cc(Nc2nccc(N3CCC(NC(=O)C4COc5ccccc5O4)C3)n2)cc(OC)c1OC (centres undefined),inhibition,[1],2.77%
same,inhibition,[2],1.3%
same,inhibition,[3],2.12%
COc1cc(NC(=O)c2ccc3c(=O)n(Cc4ccccc4)c(=S)[nH]c3c2)cc(OC)c1OC,inhibition,[1],5.79%
same,inhibition,[2],7.58%
same,inhibition,[3],7.73%
CCOC(=O)C1=C(C)NC(Cn2ccnc2)=C(C(=O)OCC)C1c1ccc(C(C)(C)C)cc1 (centres undefined),inhibition,[1],2.7%
same,inhibition,[2],2.73%
same,inhibition,[3],2.07%
COc1ccccc1CC1CCCN(C2CCC(NC(=O)c3cc4ccccc4[nH]3)CC2)C1 (centres undefined),inhibition,[1],0.46%
same,inhibition,[2],0.32%
same,inhibition,[3],-0.6%
COc1cccc(CC(=O)NC2CCN(c3ccnc4cc(Cl)ccc34)C2)c1 (centres undefined),inhibition,[1],0.02%
same,inhibition,[2],-0.46%
same,inhibition,[3],1.48%
COc1ccc(CNC(=O)c2cnc3c(O)cccc3c2Nc2cccc(NC(=O)c3ccc(F)cc3)c2)cc1,inhibition,[1],76%
same,inhibition,[2],78.5%
same,inhibition,[3],75.3%
CC(C)(C)c1ccc(NC(=O)c2cccc(CN3CCN(Cc4cccc(O)c4)CC3)c2)cc1,inhibition,[1],0.93%
same,inhibition,[2],-0.15%
same,inhibition,[3],0.64%
NCc1ccc(-c2ccc3c(N)nccc3c2)cc1,inhibition,[1],-3.43%
same,inhibition,[2],0.57%
same,inhibition,[3],0.41%
Cc1ccccc1CNc1nccc(NCCC(=O)Nc2ccccc2)n1,inhibition,[1],4.53%
same,inhibition,[2],2.1%
same,inhibition,[3],0.01%
Cc1ccc(Cn2ncc(N3CC(C)NC(C)C3)c(Cl)c2=O)cc1NC(=O)Nc1ccc(-c2ccccc2)cc1 (centres undefined),inhibition,[1],14.6%
same,inhibition,[2],13.9%
same,inhibition,[3],13.6%
Cc1[nH]c(C)c(C(F)(F)F)c(=O)c1-c1ccc(Oc2ccc(OC(F)(F)F)cc2)cc1,inhibition,[1],2.24%
same,inhibition,[2],2.31%
same,inhibition,[3],0.52%
Cc1nc(-c2nc(NCc3ccncc3)ncc2-c2ccsc2)sc1C,inhibition,[1],-1.32%
same,inhibition,[2],-0.89%
same,inhibition,[3],0.31%
CCCCN1C(=N)NC(c2ccccc2)(c2ccccc2)C1=O,inhibition,[1],5.12%
same,inhibition,[2],3.94%
same,inhibition,[3],3.58%
COc1cc(C)ccc1N1CCN(CCCCNC(=O)c2ccc(NC(=O)c3ccc(Cl)cc3)cc2)CC1,inhibition,[1],6.85%
same,inhibition,[2],6.83%
same,inhibition,[3],6.92%
CN(C)c1ccc(-c2ccc(C(=O)NC3CCN(Cc4ccccc4)CC3)s2)cc1,inhibition,[1],1.65%
same,inhibition,[2],0.56%
same,inhibition,[3],1.83%
CCC(=O)Nc1cc(=O)[nH]c2nc(-c3ccc(Cl)cc3)nn12,inhibition,[1],-1.32%
same,inhibition,[2],-2.09%
same,inhibition,[3],-2.81%
